Laboratory results: PubChem BioAssay (NCI)
This is part of a sample that, as a whole, favours compounds with a hit. Of some 83,000 tested, about 20% had one in any assay.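 Single-concentration screen, 48 h exposure, 96-well plates. Endpoint: percent growth. Below 10 = active.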 Calls of active or inactive are those of the source.

Test system: HL-60(TB) leukemia
Assay: NCI-60 one-dose screen, 48 h (100 = growth as untreated, 0 = no growth, -100 = all killed)
Conditions: 10 µM unless noted

| SMILES | growth |
| --- | --- |
| COc1cc(Nc2nc(O)c(/C=C3\C=Nc4ccccc43)s2)cc(OC)c1OC | -16% (active) |
| Cn1cc(-c2nnc(N)nc2-c2c[nH]c3ccc(F)cc23)c2cc(Br)cnc21 | 47.1% (inactive) |
| C#C[C@]1(O)CC[C@H]2[C@@H]3CC=C4c5sc(Nc6ccc(N(C)C)cc6)nc5CC[C@]4(C)[C@H]3CC[C@@]21C | -26.1% (active) |
| COc1ccc2ccccc2c1/C=C1\SC(=Nc2ccc(O)cc2)NC1=O | -29.9% (active) |
| CCCSc1nc(NCCc2c[nH]c3ccccc23)c(C#N)c(-c2ccccc2)n1 | 70.4% (inactive) |
| Cc1c(C(=O)NNC(=O)Nc2ccc(Cl)cc2)nnn1-c1ccc(Br)cc1 | 103% (inactive) |
| CN(C)c1nc(NCCNS(=O)(=O)c2ccc(C(=O)/C=C/c3ccccc3)cc2)nc(N2CCOCC2)n1 | 33% (inactive) |
| CC1(C)CC[C@]2(C(=O)Nc3ccccc3)CC[C@]3(C)C(=CCC4[C@@]5(C)C[C@@H](O)[C@H](O)[C@@](C)(CO)C5CC[C@]43C)C2C1 (stereo not given in full) | 13.1% (inactive) |
| CN(C)C(=O)c1cc(-c2ccc3ncnc(N4CCc5cc(F)c(Cl)cc54)c3c2)cnc1N | -73.8% (active) |
| C=C1CC[C@@H]2[C@]3(C)COC(c4cn[nH]c4-c4ccccc4)O[C@@H]3CC[C@@]2(C)[C@@H]1C/C=C1/C(=O)OCC1O (stereo not given in full) | 8.64% (active) |
| CC1(C)CC[C@]2(C(=O)Nc3ccc(Br)cc3)CC[C@]3(C)C(=CCC4[C@@]5(C)C[C@@H](O)[C@H](O)[C@@](C)(CO)C5CC[C@]43C)C2C1 (stereo not given in full) | -13.2% (active) |
| COc1ccc(C(=O)Nc2ccc(-c3ccc4c(c3)NC(=O)/C4=C\c3ccc[nH]3)cc2)cc1 | 89.6% (inactive) |
| Cn1cc(-c2cc3nc(-c4c[nH]c5ccc(Cl)cc45)cc(N)n3n2)c2ccccc21 | -34.2% (active) |
| NC(=S)Nc1cccc(NC(N)=S)c1 | 99.1% (inactive) |
| CC1=C(C(=O)Nc2ccccc2)C(c2ccc3ccccc3c2)n2c(nc3ccccc32)N1 (stereo not given) | 57.4% (inactive) |
| COc1cc2c3c(n(CCCn4ccnc4)c(=O)c2cc1OC)-c1nc2c(cc1C3=O)OCO2 | 75.8% (inactive) |
| O=C(Cc1c(-c2cccc([N+](=O)[O-])c2)n(-c2ncnc3c2c(-c2ccccc2)c(-c2ccccc2)n3Cc2ccccc2)[nH]c1=O)c1ccc(Cl)c(Cl)c1 | 11.6% (inactive) |
| NS(=O)(=O)c1ccc(NC(=O)CSc2ccc(-c3ccccc3)nn2)c(Br)c1 | 99.2% (inactive) |
| CCOP(=O)(OCC)O[C@H]1CCC(=O)[C@@H]2[C@H]1[C@H]1C[C@@H]3[C@@]4(C)CCCC(C)(C(=O)OC)[C@@H]4CC[C@@]23C=C1C(C)C (stereo not given in full) | 36.4% (inactive) |
| Nc1nnc(-c2cncc(Br)c2)c(-c2c[nH]c3ccc(Br)cc23)n1 | 36.7% (inactive) |

| SMILES | growth |
| --- | --- |
| COc1ccc(C2N(c3ccc(Br)cc3)N=C(C(C)=O)N2[C@H]2[C@H](OC(C)=O)O[C@H](COC(C)=O)[C@@H](OC(C)=O)[C@@H]2OC(C)=O)cc1 (stereo not given in full) | 23.7% (inactive) |
| Nc1nnc(-c2c[nH]c3ccc(F)cc23)c(-c2c[nH]c3ncccc23)n1 | 63.3% (inactive) |
| Cc1cc(N=C2NC(=O)S/C2=C\c2ccc(F)cc2)n[nH]1 | 1.74% (active) |
| CCOC(=O)C1=C(N)N(c2ccccc2)C2=C(C(=O)CC(C)(C)C2)C1c1ccc(N2CCOCC2)cc1 (stereo not given) | 101% (inactive) |
| Cc1ccccc1NC(=O)c1cccc(NC(=O)CCl)c1 | 19% (inactive) |
| COc1ccc2[nH]c(O)c(N=NC(=O)c3ccc4nc(-c5ccc(Cl)cc5)[nH]c4c3)c2c1 | 88.5% (inactive) |
| CC(C)(C)OC(=O)N1C/C(=C\c2ccc(F)cc2)C(=O)/C(=C/c2ccc(F)cc2)C1 | -6.78% (active) |
| Cn1cc(-c2cc(N)n3nc(-c4c[nH]c5ccc(Br)cc45)cc3n2)c2cc(Br)cnc21 | -44.2% (active) |
| C=C1CC[C@@H]2[C@]3(C)COC(c4cn[nH]c4-c4ccc(F)cc4)O[C@@H]3CC[C@@]2(C)[C@@H]1C/C=C1/C(=O)OCC1O (stereo not given in full) | -21.7% (active) |
| COc1ccc(C(=O)COc2ccc(NC(=O)Nc3ccc(Cl)c(C(F)(F)F)c3)cc2)cc1 | 19% (inactive) |
| O=C(Nc1nc2ccc([N+](=O)[O-])cc2s1)Nc1cc(Cl)ccc1I | -47.7% (active) |
| O=C(/C=C/Nc1ccc(F)cc1F)c1ccc2c(c1)Nc1ccccc1S2 | 26.9% (inactive) |
| COc1cc(C=O)ccc1OC(=O)c1cc(-c2ccc(C)cc2)n(-c2ccc(S(C)(=O)=O)cc2)n1 | 83.4% (inactive) |
| COc1cc(C2CC(c3ccc(C(F)(F)F)cc3)=Nc3c(N)nc(N)nc3N2)ccc1Oc1nc(Nc2ccc(F)cc2)nc(N(C)C)n1 (stereo not given) | 13.7% (inactive) |
| Cn1cc(-c2cc(N)n3nc(-c4cn(C)c5ccccc45)cc3n2)c2cc(F)ccc21 | -20.1% (active) |
| Cc1[nH]nc2ccc3nc(-c4cnn(CCO)c4)c4c(c3c12)CCCC4 | 36.9% (inactive) |
| CCCCSc1nc(NCCc2c[nH]c3ccccc23)c(C#N)c(-c2ccccc2)n1 | 45.8% (inactive) |
| CCCCCCCCc1ccc(C(=O)Nc2ccc(C)c(OP(=O)(O)O)c2)cc1 | 78.4% (inactive) |
| O=C(CSc1nc2ccccc2c(=O)[nH]1)NNC(=O)c1ccccc1Cl | 105% (inactive) |
| O=C(NO)c1ccc(CN2CCN(c3nc(-c4ccccc4)c4ccccc4n3)CC2)cc1 | 7.7% (active) |
